# Screens (PubChem BioAssay)
# A selection: hits, their analogues and other compounds. The true share with any hit is near 11%.
# AmpC no deterg: inhibitors of E. coli AmpC beta-lactamase without detergent; AID 485341; P00811; hit rate 0.52% among 330,000; Potency, µM (highest dose often 57.1 µM), hits mostly inhibitors; AmpC nitrocefin hydrolysis, absorbance 480 nm, 0.0001% Triton; note: nearly all actives have a fitted effect of over 20% in size
# Target sequence (P00811 whole entry, looked up): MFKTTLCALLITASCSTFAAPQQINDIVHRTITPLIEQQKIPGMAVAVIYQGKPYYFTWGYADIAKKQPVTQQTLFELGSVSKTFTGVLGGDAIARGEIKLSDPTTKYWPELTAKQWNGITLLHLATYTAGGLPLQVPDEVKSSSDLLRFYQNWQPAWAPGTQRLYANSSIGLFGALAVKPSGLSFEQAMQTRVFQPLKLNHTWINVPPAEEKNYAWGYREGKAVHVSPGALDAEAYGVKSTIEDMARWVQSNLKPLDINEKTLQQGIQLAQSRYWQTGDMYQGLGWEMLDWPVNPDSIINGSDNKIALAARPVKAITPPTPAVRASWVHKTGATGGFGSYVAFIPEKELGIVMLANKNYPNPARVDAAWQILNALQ
#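 20 mM phosphate pH 7.0 + 0.01% (detergent screen) or 0.0001% Triton X-100; 5.3 nM AmpC reagent; cpd preinc 15 min RT; nitrocefin (800 uM stock) to start; A480 q20 s × 4 min; Activity was normalised to no-enzyme and no-compound control wells.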
# AMA1 RON2 block: disrupts binding of P. falciparum AMA1 to RON2 | AlphaScreen AMA1-biotinylated RON2 peptide binding | Potency, µM (series often up to 58.2 µM), most hits filed as inhibitors | hit rate 0.2% among 360,000; note: nearly all actives have a fitted effect of over 45% in size
#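 AMA1 (3D7) with his tag at 25 nM final met compounds first, then biotinylated RON2 peptide at 25 nM; detection used donor plus acceptor beads, 10 µg/mL apiece, read by AlphaScreen after 30 min at room temperature.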
# Pf growth 96h: inhibits malaria parasite growth, 96 h; Potency, µM (doses to about 28.7 µM), hits mostly inhibitors; hit rate 6.9% among 320,000; P. falciparum luciferase reporter growth, 96 h
#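 Compounds incubated with erythrocytes infected by luciferase-expressing P. falciparum (2% hematocrit, 0.05% parasitemia final) for 96 hours, 37 C in 5% CO2. Growth inhibition scored as decreased luciferase luminescence.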
# Pf growth 48h: inhibits P. falciparum growth in the first generation, 48 h; P. falciparum luciferase growth in erythrocytes, 48 h; Potency, µM (highest dose often 28.7 µM), actives largely listed as inhibitors; hit rate 5.9% among 310,000
#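 A one-generation exposure of luciferase-tagged malaria parasites in RPMI 1640/Albumax erythrocyte culture, 37 C and 5% CO2. Inhibition is inferred from decreased luminescence after adding detection reagent.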
# AmpC detergent: inhibitors of E. coli AmpC beta-lactamase with detergent. P00811. AmpC hydrolysis of nitrocefin, absorbance 480 nm, 0.01% Triton. Potency, µM (highest dose often 114 µM), usual class: inhibitors. hit rate 0.041% among 370,000; note: nearly all actives have a fitted effect of over 25% in size
#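 20 mM phosphate pH 7.0 + 0.01% (detergent screen) or 0.0001% Triton X-100; 5.3 nM AmpC reagent; cpd preinc 15 min RT; nitrocefin (800 uM stock) to start; A480 q20 s × 4 min; Activity was normalised to no-enzyme and no-compound control wells.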
# HCV inhibitor: inhibitors of hepatitis C virus infection | Huh7.5.1 HCVcc-Cre infection, luciferase reporter, 44 h | Potency, µM (top dose mostly 41.8 µM), hits mostly inhibitors | hit rate 3.4% among 340,000 | AID 651820
#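 Cells seeded at 1,000/well and cultured 4 h, then compounds added followed by HCVcc-Cre virus (~0.5 moi). After 44 h further culture, luciferase substrate was added, plates held 15 min at room temperature, and luminescence read for 15 sec.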
# Numbers stand for hits; i = inactive; ? = inconclusive; nt = no result given. Calls come from the whole dose curve; as a rule, active = well fitted curve in the direction sought with a large enough effect; inconclusive = small, poorly fitted or top-dose-only effect, or another doubt; inactive = no such curve, though single readings can be large; an effect the other way counts as inactive or inconclusive.
SMILES,AmpC no deterg,AMA1 RON2 block,Pf growth 96h,Pf growth 48h,AmpC detergent,HCV inhibitor
OCCN(Cc1ccccc1)Cc1nc(CC2CC2)no1,i,i,1.7µM,i,i,i
COCCn1c(CNC(=O)c2cccc(N(C)C)c2)nc2cccnc21,nt,nt,nt,nt,i,nt
C[C@@H](C(=O)Nc1ccc2ccccc2c1)[C@H]1C[C@]1(C)[C@H](NC(=O)OCc1ccccc1)c1ccccc1,i,i,10µM,?,i,?
CCN(CC)c1ccc(S(=O)(=O)N2CCOCC2)cc1NC(=O)CNCc1ccccc1,i,i,?,?,i,i
Cc1nc(NC(=O)c2ccccc2)sc1-c1csc(Nc2cccc(F)c2)n1,15.8µM,nt,4.65µM,?,i,nt
Cc1cccc(C(=O)Nc2ccccc2C(=O)OCc2cc(=O)n3nc(C4CC4)sc3n2)c1,nt,nt,nt,nt,i,nt
CCc1cccc(C)c1NC(=O)Cn1nnc(-c2nc(-c3ccccc3F)no2)c1N,nt,nt,nt,nt,i,nt
Cc1cc2n(n1)C(c1c[nH]c3ccccc13)Nc1ccccc1-2 (stereo unspecified),i,i,i,i,i,4µM
CN1C(=S)SC(/[N+]([O-])=C/c2cccnc2)C1(C)C (stereo unspecified),i,i,3.7µM,i,i,i
Cc1cccc(NC(=O)c2cccc(N3CCCS3(=O)=O)c2)c1,nt,nt,nt,nt,i,nt
Cc1ccc(NC(=O)c2nnn(-c3cccc(C(F)(F)F)c3)c2N)cc1,i,i,12µM,i,i,i
CSC1=NC2(CCN(C(=O)NC3CCCCC3)CC2)N=C1c1ccc(C)cc1,nt,nt,nt,nt,i,nt
COc1ccc(N(C(=O)CNC(=O)c2ccco2)C(C(=O)NCC2CCCO2)c2ccccc2)c(OC)c1 (stereo unspecified),i,i,i,i,?,i
COc1ccccc1Nc1nc2ccc(Cl)cc2nc1-n1nc(C)cc1C,nt,nt,nt,nt,i,nt
COc1cccc(NC(=O)c2ccc3nc(Cc4ccccc4)oc3c2)c1,nt,nt,nt,nt,i,nt
CC(C)(C)c1ccc(Cn2c(Cc3ccccc3)nc3ccccc32)cc1,nt,nt,nt,nt,i,nt
CCOC(=O)c1c(NC(=S)NC)sc2c1CC(C)(C)SC2,i,i,i,4.1µM,i,?
COc1cccc(C(=O)NC(c2ccc(Cl)cc2)c2cc(Cl)c3cccnc3c2O)c1 (stereo unspecified),nt,nt,nt,nt,i,nt
CC1CC(C)CN(C(=O)c2ccc3c(c2)N(Cc2ccccc2)CCS3)C1 (stereo unspecified),i,?,?,nt,i,?
O=C(NCc1ccccc1)C(c1ccc(F)cc1)N(Cc1ccc2c(c1)OCO2)C(=O)Cn1nnc(-c2cccs2)n1 (stereo unspecified),i,i,i,10µM,i,?
CS(=O)(=O)c1ncc(Cl)c(C(=O)Nc2ccc3ccccc3c2)n1,i,i,i,i,i,11µM
CCCCCCOc1ccc(/C=C/C(=O)Nc2sc3c(c2C(=O)OC)CCC3)cc1OC,nt,nt,nt,nt,i,nt
Cc1cc(C)c(OCC(=O)N(Cc2ccco2)Cc2ccco2)c(C)c1,nt,nt,nt,nt,i,nt
CCNC(=O)/C(C#N)=C/c1c(N2CCN(c3cccc(Cl)c3)CC2)nc2c(C)cccn2c1=O,i,i,?,12µM,i,?
CCOC(=O)c1c(S(=O)(=O)N2CCCC2)c(C)n(C)c1C,i,i,12µM,i,i,i
SMILES,AmpC no deterg,AMA1 RON2 block,Pf growth 96h,Pf growth 48h,AmpC detergent,HCV inhibitor
Cn1c(=O)c2c(nc(NCCc3ccccc3)n2Cc2cccc(Br)c2)n(C)c1=O,nt,nt,nt,nt,i,nt
Cc1nnc2ccc(-c3cccc(NS(=O)(=O)c4cc(F)ccc4F)c3)nn12,i,i,?,i,i,?
NS(=O)(=O)c1ccc(NC(=O)COC(=O)c2cn(-c3ccccc3)nc2-c2ccc(F)cc2)cc1,12.6µM,i,i,i,i,i
CCCCN(CCCC)S(=O)(=O)c1ccc(NC(=O)c2cccs2)cc1,i,i,0.41µM,nt,i,?
Cc1cccc(-n2c(O)c(/C=C3/C(c4ccccc4)=Nc4ccccc43)c(=O)[nH]c2=O)c1,i,i,12µM,10µM,i,?
CC1=CC(=O)c2ccccc2C1=O,i,i,15µM,?,?,i
COc1ccc2c(=O)c3c(=O)n(CCc4ccccc4)c(C)nc3oc2c1,nt,i,nt,nt,nt,i
